Pf growth 96h: P. falciparum growth inhibition at 96 hour, primary screen for plastid delayed-death inhibitors | 6.9% of 320,000 active | Potency, µM (highest dose often 28.7 µM), for the others: top-dose activity change, negative = inhibition, hits mostly inhibitors | AID 504834 | P. falciparum luciferase reporter growth, 96 h; further: potency means the concentration at half of the fitted maximal effect; on the % scale 0 is the no-effect control and ±100 the full control effect
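96 h incubation, 37 C, 5% CO2, of luciferase-reporter P. falciparum-infected RBCs (2% hematocrit, 0.05% parasitemia final) with test compounds; endpoint luminescence.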
HCMV inh: blocks human cytomegalovirus replication; HFF cells, HCMV-luciferase reporter, 72 h; active compounds read low; activity change, negative = inhibition, % at 57.5 µM; 4.5% of 410,000 active; AID 1259415; in the data active means activity change below about -60%; inconclusive means no clear call, values can overlap the other calls; inactive means above about -39%; further: on the % scale 0 is the no-effect control and ±100 the full control effect
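HFF cells seeded 16 h at 37C, treated with compounds, infected with luciferase-reporter HCMV at MOI 1 PFU/cell; luciferase read at 72 h post infection, normalized to buffer-only and Salinomycin controls.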
Pf growth 48h: inhibits P. falciparum growth in the first generation, 48 h | P. falciparum luciferase growth in erythrocytes, 48 h | Potency, µM (series often up to 28.7 µM), without a hit: top-dose activity change, negative = inhibition, most hits filed as inhibitors | 5.9% of 310,000 active | AID 504832; further: potency means the concentration at half of the fitted maximal effect; on the % scale 0 is the no-effect control and ±100 the full control effect
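Luciferase-expressing parasites in RBCs, 2% Hct / 0.1% parasitemia final; RPMI 1640 + 0.5% Albumax; 37 C, 5% CO2, one generation; luminescence read-out, lower signal = inhibition.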
Cycloheximide cs: counter-screen for Shiga toxin inhibitors: cycloheximide protein synthesis inhibition | cell reporter, cycloheximide protein synthesis inhibition counterscreen | max response, % | 12% of 300,000 active | AID 2314; in the data active means max response mostly above about 13%, no sharp cut-off; inactive means mostly below about 14%; further: read at 38.3 µM for the half of the compounds with a filed dose; 0% is about no effect
Shiga inhibitor: Shiga toxin inhibition | 9.2% of 290,000 active | Vero cells, Shiga toxin protein synthesis inhibition reporter | AID 2315 | inhibition, % at 38.7 µM; in the data active means inhibition mostly above about 28%, no sharp cut-off; inactive means mostly below about 43%; further: 0% is about no effect
* hit, by the source's call; ! = a repeat was not active. Sampled rows, rich in hits. Any-hit rate of the full collection: about 20%. Unless noted, the call rests on the fitted dose curve; in most records, active means well fitted inhibition curve with a large enough effect; inconclusive means small, poorly fitted or top-dose-only effect, or another doubt; inactive means no such curve, though single readings can be large or run the other way.

What do the screens show for `Cc1c(NC(=O)C(C)OC(=O)c2ccc([N+](=O)[O-])s2)c(=O)n(-c2ccccc2)n1C` (centres undefined)?
Pf growth 96h: 13.1µM*; HCMV inh: -7.7; Pf growth 48h: inconclusive; Cycloheximide cs: -1.0; Shiga inhibitor: 7.2

Results for CC1CCCCN1C(=O)CSc1nc2ccccc2nc1Cc1ccccc1 (centres undefined) ?
HCMV inh: -71.8*

What do the screens show for `CCc1ccc(-c2nc(CSCC(=O)N3CCN(c4ccc(F)cc4)CC3)c(C)o2)cc1`?
HCMV inh: -79.5*

Results for Cc1nnc(SCCn2c(N3CCC(Cc4ccccc4)CC3)nc3c2c(=O)[nH]c(=O)n3C)s1 ?
Pf growth 96h: 9.28µM*; Pf growth 48h: inconclusive; Cycloheximide cs: -1.7; Shiga inhibitor: -2.1

How did COC(=O)CC(NC(=O)c1ccc(C)cc1)c1ccccc1 (centres undefined) do in these assays?
Pf growth 96h: 241.5%; HCMV inh: 17.6; Cycloheximide cs: -2.6; Shiga inhibitor: -10.8

How did CNC(=O)NC(=O)COC(=O)/C=C/c1cccc(Br)c1 do in these assays?
Pf growth 96h: 8.0%; HCMV inh: inconclusive; Pf growth 48h: 15.5%; Cycloheximide cs: 9.9; Shiga inhibitor: -12.6

What do the screens show for `O=C(OC1CCCCC1)c1cc2ccccc2oc1=O`?
Pf growth 96h: 30.8%; HCMV inh: -39.4; Pf growth 48h: 20.9%; Cycloheximide cs: 42.7*; Shiga inhibitor: 79.2*

Results for CCC(O)C1CCN(C(=O)c2cc(COc3ccc(F)cc3F)on2)CC1 (centres undefined) ?
Pf growth 96h: 1.0%; HCMV inh: -29.7; Pf growth 48h: 12.4%; Cycloheximide cs: 16.9; Shiga inhibitor: 17.1

What do the screens show for `COc1ccc(Cc2nc(-c3cccnc3)no2)cc1OC`?
Pf growth 96h: inconclusive; HCMV inh: 17.4; Pf growth 48h: 10.7%; Cycloheximide cs: 5.3; Shiga inhibitor: -2.4

Results for CCCC/C(C)=N/NC(=O)CN(c1ccc(Br)cc1)S(=O)(=O)c1ccccc1 ?
Pf growth 96h: -26.7%; HCMV inh: -16.2; Pf growth 48h: -7.7%; Cycloheximide cs: -4.8; Shiga inhibitor: -11.8

What do the screens show for `COc1ccc(C(=O)NCCS(=O)(=O)NCc2ccccc2)cc1`?
Pf growth 96h: 8.3%; HCMV inh: -97.8*; Pf growth 48h: 2.3%

How did COc1ccc(COc2ncnc3ccc(Br)cc23)cc1F do in these assays?
Pf growth 96h: -4.4%; HCMV inh: 12.7; Pf growth 48h: -12.5%; Cycloheximide cs: 19.1*; Shiga inhibitor: 24.1

What do the screens show for `COc1ccc(-c2cnc3ncnn3c2N)cc1`?
Pf growth 96h: 7.9%; HCMV inh: -37.9; Pf growth 48h: -13.1%; Cycloheximide cs: -4.9; Shiga inhibitor: 7.1

How did COc1nc(N2CCOCC2)nc(C)c1[N+](=O)[O-] do in these assays?
Pf growth 96h: 11.7µM*; HCMV inh: 10.1; Pf growth 48h: -1.9%; Cycloheximide cs: -1.8; Shiga inhibitor: -4.0

Results for O=C(Nc1ccc(Cl)c([N+](=O)[O-])c1)c1ccc2c(c1)OCCO2 ?
Pf growth 96h: 16.6%; HCMV inh: -24.3; Pf growth 48h: inactive; Cycloheximide cs: 33.2*; Shiga inhibitor: 61.9*

What do the screens show for `Cn1cnc(S(=O)(=O)N2CCC(C(=O)Nc3ccc(OC(F)(F)F)cc3)CC2)c1`?
HCMV inh: -60.2*

What do the screens show for `COc1ccccc1NC(=S)N(CCCN1CCOCC1)Cc1cn(C)c2ccccc12`?
Pf growth 96h: 43.2%; HCMV inh: -93.9*; Pf growth 48h: inconclusive; Cycloheximide cs: -3.1; Shiga inhibitor: -8.7

Results for CC(C)C(=O)Nc1ccccc1N1CCN(S(C)(=O)=O)CC1 ?
Pf growth 96h: -2.8%; HCMV inh: 12.1; Pf growth 48h: -8.5%; Cycloheximide cs: -3.0; Shiga inhibitor: -4.3

How did Cc1ccccc1C(=O)N1CCN(c2ccc(NC(=O)c3ccc4c(c3)OCCO4)cc2)CC1 do in these assays?
Pf growth 96h: inconclusive; HCMV inh: -89.2*; Pf growth 48h: inconclusive; Cycloheximide cs: -0.8; Shiga inhibitor: -3.7

Results for Cc1cc(NC(=O)c2cnn3c(C(F)F)cc(C4CC4)nc23)no1 ?
Pf growth 96h: inconclusive; HCMV inh: 56.7; Pf growth 48h: -10.0%; Cycloheximide cs: -0.5; Shiga inhibitor: -8.2

How did Cc1[nH]c2ccccc2c1C(=O)C(=O)NCCC1=CCCCC1 do in these assays?
Pf growth 96h: inconclusive; HCMV inh: inconclusive; Pf growth 48h: 2.94µM*; Cycloheximide cs: 10.5; Shiga inhibitor: 5.9

What do the screens show for `N=c1oc2ccc(Cl)cc2cc1C(=O)NC1CCCCCC1`?
Pf growth 96h: 0.0%; HCMV inh: 8.3; Pf growth 48h: 2.4%; Cycloheximide cs: 1.1; Shiga inhibitor: -8.1

What do the screens show for `S=C(NCc1ccccc1Cl)NC1CCCC1`?
Pf growth 96h: -16.8%; HCMV inh: -15.1; Pf growth 48h: -27.3%; Cycloheximide cs: -2.1; Shiga inhibitor: 20.0

What do the screens show for `Cc1nc(N2CCOCC2)c2c(C(=O)N3CCN(c4ccc(Cl)cc4)CC3)c(C)oc2n1`?
HCMV inh: -17.8

How did Cc1cc(C)c(S(=O)(=O)Nc2cccc(S(=O)(=O)N3CCOCC3)c2)c(C)c1 do in these assays?
Pf growth 96h: 8.1%; HCMV inh: -7.9; Pf growth 48h: inconclusive; Cycloheximide cs: -3.3; Shiga inhibitor: -8.7

How did Cc1cc(Oc2ccc(C)c(Cl)c2)nc(SCC(=O)c2ccccc2)n1 do in these assays?
Pf growth 96h: 8.3%; HCMV inh: -73.6*; Pf growth 48h: -7.5%; Cycloheximide cs: -2.3; Shiga inhibitor: -12.2

How did Cc1ccc(S(=O)(=O)N2CC(C(=O)O)=CC[C@H]2c2ccc(Cl)cc2)cc1 do in these assays?
Pf growth 96h: 56.3%; HCMV inh: -23.1; Pf growth 48h: 15.0%

What do the screens show for `O=C(/C=C\c1ccco1)c1ccc(NC(=O)c2ccco2)cc1`?
Pf growth 96h: 0.0%; HCMV inh: 71.0; Pf growth 48h: 45.7%; Cycloheximide cs: 25.6*; Shiga inhibitor: 73.4

Results for CCOC(=O)C1=C(CCc2ccccc2)NC(=O)NC1c1ccc(Br)cc1 (centres undefined) ?
Pf growth 96h: -8.9%; HCMV inh: -13.8; Pf growth 48h: 19.5%; Cycloheximide cs: -1.5; Shiga inhibitor: -8.4

What do the screens show for `Cc1ccc(C=Cc2ccccn2)cc1`?
HCMV inh: 11.9

Results for COc1ccccc1/C=N/NC(=O)c1ccc(Br)cc1 ?
Pf growth 96h: -8.6%; HCMV inh: -3.8; Pf growth 48h: 4.3%; Cycloheximide cs: 25.9*; Shiga inhibitor: 18.7

How did Cc1ccc(C)c(CN2CCC(CNC(=O)Nc3ccc(Br)cc3F)CC2)c1 do in these assays?
Pf growth 96h: -13.1%; HCMV inh: -78.5*!; Pf growth 48h: 13.1µM*; Cycloheximide cs: 4.7; Shiga inhibitor: -9.8

How did O=C(NC1CCCCCC1)c1ccc(=O)n(Cc2ccccc2)n1 do in these assays?
Pf growth 96h: inconclusive; HCMV inh: -65.6*; Pf growth 48h: -26.5%; Cycloheximide cs: -3.0; Shiga inhibitor: 21.3

How did COc1cccc(CC2(CO)CCCN(Cc3ccc(C)s3)C2)c1 (centres undefined) do in these assays?
Pf growth 96h: inconclusive; HCMV inh: -20.2; Pf growth 48h: inconclusive; Cycloheximide cs: -1.2; Shiga inhibitor: -5.0
